# Anesthetic bind: candidate novel general anesthetic via apoferritin binding | P02791 | apoferritin/1-aminoanthracene competitive binding, fluorescence | Potency, µM (top dose mostly 77.5 µM), for the others: at the highest dose activity change, negative = displacement, actives largely listed as inhibitors | 350,000 compounds, 0.074% hits | AID 485281; note: potency is the fitted concentration of half-maximal effect; % is set by controls: 0 for no effect and ±100 for the full control effect; nearly all actives have a fitted effect of over 20% in size
# Target sequence (P02791 2-175 limits assumed): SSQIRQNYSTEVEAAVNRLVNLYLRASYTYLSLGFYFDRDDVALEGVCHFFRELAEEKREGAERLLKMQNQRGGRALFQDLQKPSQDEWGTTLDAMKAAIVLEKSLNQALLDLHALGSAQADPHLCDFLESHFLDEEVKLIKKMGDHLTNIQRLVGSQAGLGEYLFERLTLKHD
#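 Steps: apoferritin (10 uM) was premixed with half-saturated 1-AMA in PBS, compounds were pin-transferred, plates stood 10 min at room temperature, fluorescence was read at 380/535 nm, and curves were fitted with a Hill equation.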
# Vif-A3F inh: inhibitors of Vif-A3F interaction. 390,000 compounds, 0.2% hits. HeLa A3F-eYFP + Vif (tagged APOBEC3F with the HIV-1 protein that degrades it), YFP fluorescence increase. AID 602313. Potency, µM (series often up to 46.1 µM), without a hit: at the top dose activity, negative = active; note: potency is the fitted concentration of half-maximal effect; % of control where 0% means no effect; nearly all actives have a fitted effect of over 65% in size
#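 HeLa cells stably expressing A3F-eYFP plus Vif, plated and incubated overnight at 37 deg C, then exposed to compounds overnight at 37 deg C. Blocked degradation read as raised yellow fluorescence (Ex 488/Em 500-530).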
# Epigenetic reg: regulators of epigenetic silencing causing reporter derepression in mouse cells; murine LDR cells, GFP reporter derepression, 30 h; Potency, µM (top dose mostly 53.9 µM), for the others: at the top dose GFP activation, actives largely listed as activators; 280,000 compounds, 0.2% hits; note: potency is the fitted concentration of half-maximal effect; % of control where 0% means no effect; nearly all actives have a fitted effect of over 60% in size
#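 Murine LDR cells carrying a silenced, genomically integrated CMV-driven GFP reporter were exposed to compound for 30 hours at 37 C. After PBS washes, GFP-positive cells (20–120 um objects) were counted by laser-scanning microplate cytometry.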
# LDHA inh: LDHA (human) enzyme inhibition. P00338. purified LDHA, NADH/diaphorase-resazurin fluorescence; stronger effect = lower value. activity change, % (values are at about 110 or 230 µM). 480,000 compounds, 0.15% hits. AID 1347041; in the data active = activity change below about -30%; inconclusive = mostly about -25% to -30%;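 note: plate controls were DMSO wells for no effect and wells without enzyme for full effect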
#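 Remaining NADH was detected by diaphorase (0.133 mg/mL) converting 37 µM resazurin to fluorescent resorufin, read at 0 and 20 minutes. The preceding 5-minute room-temperature reaction used 2 nM LDHA, 0.2 mM sodium pyruvate and 0.06 mM NADH at pH 7.4.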
# Vif-A3G inh: blocks the Vif interaction with human APOBEC3G; Potency, µM (doses to about 46.1 µM), without a hit: at the highest dose activity, negative = active, most hits filed as inhibitors; 410,000 compounds, 0.076% hits; AID 602310; Q9HC16; HeLa A3G-eYFP + Vif (tagged APOBEC3G with the HIV-1 protein that degrades it), YFP fluorescence, overnight; note: potency is the fitted concentration of half-maximal effect; % is set by controls: 0 for no effect and ±100 for the full control effect; nearly all actives have a fitted effect of over 60% in size
# Target sequence (Q9HC16 whole entry, looked up): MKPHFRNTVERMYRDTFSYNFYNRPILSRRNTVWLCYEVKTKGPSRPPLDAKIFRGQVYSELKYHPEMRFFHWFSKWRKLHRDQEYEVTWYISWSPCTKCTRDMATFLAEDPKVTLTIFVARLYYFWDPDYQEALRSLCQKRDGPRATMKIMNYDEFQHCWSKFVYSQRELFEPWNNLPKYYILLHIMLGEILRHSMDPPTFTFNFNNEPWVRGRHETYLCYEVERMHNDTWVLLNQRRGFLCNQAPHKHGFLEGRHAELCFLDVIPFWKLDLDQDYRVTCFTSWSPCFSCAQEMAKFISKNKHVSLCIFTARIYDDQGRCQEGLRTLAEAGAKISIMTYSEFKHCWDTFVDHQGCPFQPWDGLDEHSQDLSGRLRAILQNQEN
#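 Read-out is eYFP fluorescence (Ex 488/Em 500-530) from Vif-expressing HeLa A3G-eYFP cells; more signal means A3G escaped Vif-mediated degradation. Cells plated overnight, compound pinned in, incubated overnight at 37 deg C.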
# Active calls of the source: *; ? = inconclusive; nt = no result given; [ ] = another dose, or the depositor's remark. Only some compounds are listed: those with a hit (about 0.49% of all), similar ones and a draw of the others. Unless noted, calls come from the whole dose curve; as a rule, active = well fitted curve in the direction sought with a large enough effect; inconclusive = small, poorly fitted or top-dose-only effect, or another doubt; inactive = no such curve, though single readings can be large; an effect the other way counts as inactive or inconclusive.
SMILES,Anesthetic bind,Vif-A3F inh,Epigenetic reg,LDHA inh,Vif-A3G inh
S=C(Nc1cccnc1)NC1CCCCCCC1,-1%,-16%,2%,-2,-8%
CC(C)c1csc(CN2CCN(Cc3ccccc3)C(CCO)C2)n1 (configuration not stated),-3%,10%,1%,-3,-4%
Cc1ccc(NC(=O)/C(C#N)=C\c2ccc(-c3ccc(Cl)cc3)o2)c(C)c1,-8%,3.2µM*,3.5µM*,-5,-6%
Cc1ccc(C(CNC(=O)c2ccc(NC(=O)OC(C)(C)C)cc2)N2CCOCC2)o1 (configuration not stated),nt,nt,nt,-34*,nt
CCc1ccc(-c2cc(C(F)(F)F)n3nc(C(=O)NCc4cnn(C)c4)cc3n2)s1,nt,nt,nt,0,nt
Oc1c(CN2CCOCC2)cc(COCc2ccccc2)c2cccnc12,-7%,?,4µM*,10,-10%
COc1ccc(-c2cnnc(N/N=C/c3ccc(O)cc3)n2)cc1,-7%,-5%,6%,-6,-23%
Cc1ccc(NC2=C(Cl)C(=O)OC2OC(=O)c2ccccc2)c(C)c1 (configuration not stated),-18%,-2%,16µM*,-2,4%
C(=C\c1ccco1)/C1=NN(c2ccccc2)C(c2ccco2)C1 (configuration not stated),5%,25µM*,?,2,?
CSC1=C(C#N)C(c2ccccc2C)C(C#N)=C(N)N1 (configuration not stated),-22%,3%,2%,-36*,-21%
CCCCNC(=O)CN1CCN(Cc2ccc3cc(OC)ccc3c2)CC1,-3%,-1%,nt,-33*,3%
CC(C)(C)c1cc(NC(=O)c2c(F)cccc2Cl)n(-c2ccccc2)n1,1%,0%,nt,5,0%
Cc1cccc(NC(=O)c2ccc(NCC3CCCO3)c([N+](=O)[O-])c2)n1 (configuration not stated),28µM*,-3%,1%,-14,4%
Nc1c(C(=O)Nc2cc(Cl)cc(Cl)c2)sc2nc(-c3ccncc3)ccc12,nt,nt,nt,-32*,nt
COC(=O)[C@@H]1[C@@H]2C[C@H]3c4[nH]c5cc(OC)ccc5c4CCN3C[C@@H]2C[C@H](OC(=O)c2cc(OC)c(OC)c(OC)c2)[C@H]1OC,-17%[29.3 µM],nt,8%[16.9 µM],nt,nt
CCOc1ccc(NC(=O)N2CC=C(c3c[nH]c4ccccc34)CC2)cc1,-5%,28µM*,?,10,?
COc1cc(/C=C2\SC(=O)N(c3ccccc3Cl)C2=O)cc([N+](=O)[O-])c1O,18µM*,2%,-1%,-4,2%
O=C1Nc2ccccc2/C1=C/c1csc(-c2ccccc2)n1,nt,nt,nt,2,nt
CC(=O)NC(c1cc(Cl)c2cccnc2c1O)C1CC1 (configuration not stated),nt,?,nt,19,5µM*
Cc1ccc(C(=O)Nc2ccc(-c3nc4ccccc4o3)cc2)cc1,nt,nt,nt,-3,nt
CC(C)n1c(NCCO)nc2c1c(=O)n(C)c(=O)n2C,nt,nt,nt,0,nt
CCOC(=O)C1=C(C)N=C2c3ccccc3C(=O)C2C1c1ccc(Cl)cc1 (configuration not stated),?,-8%,-2%,-3,-13%
CCCCNc1ccc2c3c(cccc13)C(=O)N(CCCC)C2=O,2%,-39%,3.2µM*,1,4%
CCS(=O)(=O)Nc1cccc(C2=NN(S(C)(=O)=O)C(c3ccccc3)C2)c1 (configuration not stated),-13%,?,?,-6,?
CC1CC(=O)N(c2ccc(N(C)Cc3ccccc3)c([N+](=O)[O-])c2)C1=O (configuration not stated),?,0%,-5%,-7,-1%
SMILES,Anesthetic bind,Vif-A3F inh,Epigenetic reg,LDHA inh,Vif-A3G inh
CCN(CC)S(=O)(=O)c1ccc2c(c1)N(CC(=O)N1CCN(c3cccc(C)c3)C(C)C1)C(=O)CO2 (configuration not stated),-11%,-2%,0%,-1,-3%
Cc1ccccc1N(C)S(=O)(=O)c1nnc(NC(=O)c2ccccc2F)s1,-17%,3%,0%,-1,-5%
CN(C)c1ccc(/C=C/c2ccnc3ccccc23)cc1,nt,nt,nt,1,11µM*
CN(C)c1ccc(/C=C/c2ccnc3ccccc23)cc1N,nt,nt,nt,10,?
CCOc1ccc2nc(N3C(=O)/C(=C/c4ccccc4)NC3=S)sc2c1,2%,?,1%,-2,-25%
CCOC(=O)c1ccc(Nc2c(-c3ccc(O)c(OC)c3)nc3nc[nH]n23)cc1,-16%,-1%,0%,18,-1%
Cc1cccc2cc(C#N)c(SCC(=O)N3CC(=O)Nc4ccccc43)nc12,-9%,?,20µM*,-3,?
CCOc1ccc(-c2nc(SCC(=O)Nc3ccc(C)c(C)c3)n3[nH]c(=O)cc3n2)cc1,-1%,-2%,-4%,-11,4%
Cc1cc(-c2ccccc2)c2c3c(c(-c4ccccc4)n2n1)c(=O)n(C)c(=O)n3C,-5%,25µM*,?,0,?
COc1cc(OC)c(NC(=O)N2CC=C(c3c[nH]c4ccccc34)CC2)cc1Cl,-13%,?,?,10,?
CC(=O)c1cccc(NC(=S)N2CCN(c3ccccn3)CC2)c1,-19%,4%,nt,-3,-1%
Cc1csc(NC(=O)c2sc3nc(-c4cccs4)ccc3c2N)n1,3%,22µM*,?,-2,?
CCCCCCCCC(=O)N/N=C/c1ccccn1,13µM*,-9%,4%,-3,-3%
CS(=O)(=O)Nc1ccc(C2=NN(S(C)(=O)=O)C(c3ccc4nccnc4c3)C2)cc1 (configuration not stated),-3%,22µM*,0%,-2,?
CSC1=C(C#N)C(c2ccccc2Cl)C2=C(N1)c1ccccc1C2=O (configuration not stated),-24%,?,-1%,0,-15%
CC(C)N(C(=O)COC(=O)c1ccc2ccccc2n1)C(C)C,nt,nt,nt,-4,nt
O=C(COc1ccccc1Br)N1CCN(C(=O)c2cccs2)CC1,nt,2%,nt,-15,0%
C/C(=N\Nc1nccnc1Cl)c1ccc(O)cc1,-1%,2%,nt,-3,-1%
COc1cc(CCc2ccccc2)c(C(=O)O)c(O)c1CC=C(C)C,nt,-23%,nt,3,-8%
CCn1c2ccccc2c2c3ncc4cccn4c3ccc21,-4%,25µM*,4%,17,?
c1csc(CNCCCN2CCOCC2)c1,-4%,-3%,0%,-1,4%
O=[N+]([O-])c1ccc2nc(CN3CCCCC3)[nH]c2c1,-9%,5%,-1%,-2,-2%
CCOC(=O)N1CCC(Nc2nc3ccccc3nc2NS(=O)(=O)c2ccc(Cl)cc2)CC1,-3%,32µM*,-1%,0,-2%
NC(=O)CCN1CCN(S(=O)(=O)c2ccc(Br)cc2Cl)CC1,nt,nt,nt,6,nt
O=C(Nc1nc(-c2ccc3ccccc3c2)cs1)C1CCN(S(=O)(=O)c2cccs2)CC1,1%,1%,-2%,-30*,0%
C/C(=N\Nc1nccnc1Cl)c1ccc(Cl)c(Cl)c1,-16%,25µM*,nt,-3,0%
C/C(=N/N=C(\C)c1ccccc1O)c1ccccc1O,62%,18µM*,nt,-6,-2%
N#CCSc1ccccc1NC(=O)COC(=O)CCNC(=O)c1ccc([N+](=O)[O-])cc1,nt,22µM*,nt,-3,-15%
